Experimental data taken from PubChem BioAssay (Tox21).
Records with an inconclusive call do not appear. Entries that show only a call come without a potency. Unmarked numbers belong to inactive results. Calls of active or inactive are those of the source. Calls follow the shape of the dose curve; as a rule, active = well fitted cell-killing curve with a large enough effect in the repeat runs; inconclusive = weak or mixed curves, or effect the other way; inactive = no such curve, though single readings can be large or run the other way.

Experiment: qHTS assay to identify small molecule antagonists of the vitamin D receptor (VDR) signaling pathway - cell viability counter screen (AID 743225); also: nearly all actives have a fitted effect of over 50% in size
Conditions: VDR-bla HEK293T viability, CellTiter-Glo luminescence, 16 h; series mostly up to 61 µM; viability change, negative = cytotoxic: at the top concentration
Procedure, shortened: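 In this counter screen, VDR-bla HEK 293T cells receive test compound plus 3 nM final calcitriol for 16 h at 37C. Room-temperature steps of 2 h with the beta-lactamase substrate, then 30 min with CellTiter-Glo, precede the luminescence read.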
With `C#C[C@]1(O)CC[C@H]2[C@@H]3CCC4=Cc5oncc5C[C@]4(C)[C@H]3CC[C@@]21C` the “viability change, negative = cytotoxic” value was -22.5%.
With `CN(C)CCN(Cc1cccs1)c1ccccn1` the Potency was “inactive”.
In the case of `CC(C)(C)NC(=O)[C@H]1CC[C@H]2[C@@H]3CC[C@H]4NC(=O)C=C[C@]4(C)[C@H]3CC[C@]12C`, the Potency is reported as “inactive”.
In the case of `CCCCC(CC)COCC1CO1` (centres undefined), the “viability change, negative = cytotoxic” value is reported as 1.47%.
With `c1cc(-c2ccncc2)ccn1` the Potency was “inactive”.
With `OC[C@H]1O[C@@H]2O[C@H]3[C@H](O)[C@@H](O)[C@@H](O[C@H]4[C@H](O)[C@@H](O)[C@@H](O[C@H]5[C@H](O)[C@@H](O)[C@@H](O[C@H]6[C@H](O)[C@@H](O)[C@@H](O[C@H]7[C@H](O)[C@@H](O)[C@@H](O[C@H]8[C@H](O)[C@@H](O)[C@@H](O[C@H]1[C@H](O)[C@H]2O)O[C@@H]8CO)O[C@@H]7CO)O[C@@H]6CO)O[C@@H]5CO)O[C@@H]4CO)O[C@@H]3CO` the Potency was “inactive”.
With `c1ccc2cc(Nc3ccc(Nc4ccc5ccccc5c4)cc3)ccc2c1` the Potency was “inactive”.
For `CC(=O)CC/C=C(\C)CCC=C(C)C`, the Potency was “inactive”.
In the case of `Nc1ccc(Nc2ccccc2)cc1`, the Potency is reported as “inactive”.
In the case of `Nc1ncnc2nc[nH]c12`, the Potency is reported as “inactive”.
For `O=C1OC2(c3cc(Br)c(O)c(Br)c3Oc3c2cc(Br)c(O)c3Br)c2c(Cl)c(Cl)c(Cl)c(Cl)c21`, the “viability change, negative = cytotoxic” value was -1.71%.
For `CCCCOCCOCCO`, the Potency was “inactive”.
With `Cc1c(C(N)=O)cc([N+](=O)[O-])cc1[N+](=O)[O-]` the Potency was “inactive”.
With `CCC(C)c1ccccc1O` (centres undefined) the Potency was “inactive”.
In the case of `Nc1ccccc1N`, the “viability change, negative = cytotoxic” value is reported as 4.43% [at 78.8 µM].
With `OC1CCCCCCCCCCC1` the Potency was “inactive”.
For `Cc1c(OCC(F)(F)F)ccnc1CS(=O)c1nc2ccccc2[nH]1` (centres undefined), the Potency was “inactive”.
In the case of `O=CCCCC=O`, the Potency is reported as “inactive”.
For `NNc1ccc(C(=O)O)cc1`, the Potency was “inactive”.
In the case of `O=Cc1ccccc1O`, the Potency is reported as “inactive”.
With `Cc1cc2nc3c(=O)[nH]c(=O)nc-3n(C[C@H](O)[C@H](O)[C@H](O)CO)c2cc1C` the Potency was “inactive”.
In the case of `COc1cccc2c1C(=O)c1c(O)c3c(c(O)c1C2=O)C[C@@](O)(C(=O)CO)C[C@@H]3O[C@H]1C[C@H](N)[C@H](O)[C@H](C)O1`, the “viability change, negative = cytotoxic” value is reported as 0.802%.
For `CN(C)C(=N)N=C(N)N`, the Potency was “inactive”.
For `CC(=O)O[C@]1(C(C)=O)CC[C@H]2[C@@H]3C=C(Cl)C4=CC(=O)[C@@H]5C[C@@H]5[C@]4(C)[C@H]3CC[C@@]21C`, the Potency was “inactive”.
